The values that follow come from PubChem BioAssay (Tox21).

Records with an inconclusive call do not appear. Values without a mark were called inactive. The call rests on the fitted dose curve.
On the % scale 0 is the no-effect control and ±100 the full control effect.

Sequence of Retinoic acid receptor RXR-alpha (Homo sapiens) (P19793 whole entry, looked up): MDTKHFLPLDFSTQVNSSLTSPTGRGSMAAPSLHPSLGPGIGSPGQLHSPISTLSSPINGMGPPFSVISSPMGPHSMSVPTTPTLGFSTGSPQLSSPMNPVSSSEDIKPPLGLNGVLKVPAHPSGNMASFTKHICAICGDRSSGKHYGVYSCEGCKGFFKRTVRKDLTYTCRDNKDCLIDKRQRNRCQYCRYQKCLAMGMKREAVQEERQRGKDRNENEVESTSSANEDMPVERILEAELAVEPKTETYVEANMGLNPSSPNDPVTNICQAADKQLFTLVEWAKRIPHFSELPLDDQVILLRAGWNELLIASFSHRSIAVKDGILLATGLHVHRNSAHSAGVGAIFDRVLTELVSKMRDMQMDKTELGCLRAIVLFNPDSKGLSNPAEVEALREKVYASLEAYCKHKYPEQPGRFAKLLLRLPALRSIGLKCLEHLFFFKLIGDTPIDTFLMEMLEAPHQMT

The target in this test is Retinoic acid receptor RXR-alpha (Homo sapiens) (UniProt P19793). As to the kind of experiment: qHTS assay to identify small molecule agonists of the RXR signaling pathway (AID 1159527). Further: nearly all actives have a fitted effect of over 35% in size. Conditions: HEK293T RXRa-UAS-bla, beta-lactamase ratio, 16 h; series mostly up to 76.8 µM; activation: at the top concentration. The source says:
U.S. Tox21 Program National Center for Advancing Translational Sciences [NCATS] NIH Chemical Genomics Center [NCGC] U.S. Environmental Protection Agency [EPA] National Institutes of Environmental Health Sciences [NIEHS] National Toxicology Program [NTP] U.S. Food and Drug Administration [FDA] Tox21 Assay Overview: The Retinoid X receptor (RXR), a nuclear hormone receptor expressed in liver, spleen, placenta, epidermis, central nervous system. These receptors are able to form homo and heterodimers with other nuclear receptors and due to this heterodimerizing ability, RXR functions as master regulators producing diverse physiological effects. Three subtypes of RXR exist; alpha, beta and gamma. Retinoid X receptor alpha (RXR-alpha) has potential roles in metabolic signaling pathways, skin alopecia, dermal cysts, cardiac development, insulin sensitization etc. Therefore screening environmental chemicals on RXR-alpha signaling can be used for the studies focused on such therapeutic applications. For quantification of RXR-alpha ligands signaling, GeneBLAzer RXR alpha-UAS-bla HEK 293T (Life Technologies, Carlsbad, CA) cells containing a beta-lactamase reporter-gene under control of Retinoid X receptor-alpha response element were used to screen Tox21 10K library.
Tox21 Assay Protocol Summary: RXR-alpha HEK 293T cells were dispensed at 2,000 cells/6 uL of assay medium containing 2% charcoal-stripped FBS using a Multidrop Combi (ThermoFisher Scientific, Waltham, MA) dispenser. The assay was performed in black wall/clear-bottom 1536-well plates (Greiner Bio-One North America Inc. Monroe, NC). 9-cis retinoic acid was used as a positive control in the agonist mode screen. After the assay plates were incubated at 37 C and 5% CO2 for 5 hr, 23 nL of compounds dissolved in DMSO, positive controls or DMSO only were transferred to the assay plate by a Pintool station (Kalypsys, San Diego, CA). The assay plates were incubated at 37 C and 5% CO2 for 16 hr. One uL of LiveBLAzer B/G FRET substrate (Life Technologies) was added using a Flying Reagent Dispenser (Aurora Discovery, San Diego, CA) and the plates were incubated at room temperature for 2 hr. Fluorescence intensity (405 nm excitation, 460/530 nm emission) was measured using an Envision plate reader (PerkinElmer, Shelton, CT).
Consider `CC(Cc1ccc(C(C)(C)C)cc1)CN1C[C@@H](C)O[C@@H](C)C1` (stereo not given in full), for which the “activation” value was -10.6%. As for `CN(CCCC(O)c1cccnc1)N=O` (stereo not given), the “activation” value is 0.505%.

With `CC(=[OH+])/C=C(/C)[O-].CC(=[OH+])/C=C(\C)[O-].CC(=[OH+])/C=C(\C)[O-].[Al]`, the “activation” value is 2.84%. The result for `N#Cc1ccccc1Cl` reads 0.892%; that for `COCC(=O)N(c1c(C)cccc1C)[C@H](C)C(=O)OC`, 0.102%. On to `C[C@]12CC[C@@H]3c4ccc(OC(=O)N(CCCl)CCCl)cc4CC[C@H]3[C@@H]1CC[C@@H]2O`, for which the “activation” value is -15.7% [at 35.3 µM]. In the case of `NC(=O)CCl`, the “activation” value was -7.53%. On to `O=[N+]([O-])c1cc(Cl)ccc1Cl`, for which the “activation” value was -0.258%. To `ClC(Cl)=C(Cl)Cl` belongs 8.11%; to `COC[C@H](C)N(C(=O)CCl)c1c(C)csc1C`, -2.73%; to `O=C(Cl)c1ccc(Cl)cc1`, 2.24%.

For `Clc1ccc(Oc2ccccc2)cc1`, the “activation” value is -2.34%.

In the case of `CCCN(CC)CC1COC2(CCC(C(C)(C)C)CC2)O1` (stereo not given), the “activation” value is 16.3%. To `CCCCOP(=O)(CCCC)OCCCC` belongs -3.91%; to `CC(C)C(=O)Cl`, 1.41%. For the molecule `O=C(CBr)c1ccc(O)cc1`, the “activation” value is -20.7%. In the case of `CC(C)(C)OO`, the “activation” value is 0.889%. To `CCOC(=O)c1ccccc1S(=O)(=O)NC(=O)Nc1nc(Cl)cc(OC)n1` belongs 1.79%; to `CCc1cc(C)cc(CC)c1-c1c(OC(=O)C(C)(C)C)n2n(c1=O)CCOCC2`, 7.11%.

Turning to `CC(C)CBr`, the “activation” value was 4.96%. The result for `N#CC(Cl)Cl` reads -3.32%. `CC(C)CC(C)N` (stereo not given): the “activation” value was 4.13%. Consider `ClC1=C(Cl)[C@]2(Cl)[C@@H]3[C@@H](Cl)[C@@H](Cl)C[C@@H]3[C@@]1(Cl)C2(Cl)Cl`, for which the “activation” value is -1.23%. In the case of `CCc1ccccc1C`, the “activation” value was -6.37%. As to `Brc1c(Br)c(Br)c(Oc2c(Br)c(Br)c(Br)c(Br)c2Br)c(Br)c1Br`, the activation was 5.85% [at 15.8 µM].

As for `CN(CCCC(=O)c1cccnc1)N=O`, the “activation” value was -0.0196%. Consider `CC(=O)Nc1ccc2c(c1)Cc1ccccc1-2`, for which the “activation” value was -1.19%. With `CC(C)[C@H](C(=O)OC(C#N)c1cccc(Oc2ccccc2)c1)c1ccc(OC(F)F)cc1` (stereo not given in full), the “activation” value was -5.02%. Turning to `CCSC(C)CC1CC(=O)C(/C(CC)=N/OC/C=C/Cl)=C(O)C1` (stereo not given), the “activation” value is 0.892% [at 35.3 µM]. Regarding `BrCC(Br)c1ccccc1` (stereo not given), the “activation” value was 0.879%. In the case of `COc1ccc(OC)c(C=O)c1`, the “activation” value was -19.1%. Take `Cc1cc(Cl)ccc1O[C@H](C)C(=O)O`: the “activation” value was 1.42%. Turning to `COc1ccc(OC)c(CC(C)N)c1` (stereo not given), the “activation” value was 2.33%. As for `CCOP(=S)(OCC)SCS(=O)(=O)C(C)(C)C`, the “activation” value was -7.94%. Take `CCS(=O)(=O)c1cccnc1S(=O)(=O)NC(=O)Nc1nc(OC)cc(OC)n1`: the “activation” value was 8.37%. On to `CC(=O)c1ccc(-c2ccccc2)cc1`, for which the “activation” value was -15%. On to `FC(F)(F)c1cccc(C2=CCN(CCc3ccc4ccccc4c3)CC2)c1`, for which the “activation” value was -11% [at 35.3 µM]. With `C1CCC2CCCCC2C1` (stereo not given), the “activation” value is 0.554%. As for `N#CCCSCCC#N`, the “activation” value was 6.96%. In the case of `Nc1ccc([N+](=O)[O-])cc1Cl`, the “activation” value was -11.1%.
